# In article PMC7862700, “An all-to-all approach to the identification of sequence-specific readers for epigenetic DNA modifications on cytosine”:
# Biological target: T1, ETV7 (Homo sapiens, UniProt Q9Y603 1-341)
# T1 sequence: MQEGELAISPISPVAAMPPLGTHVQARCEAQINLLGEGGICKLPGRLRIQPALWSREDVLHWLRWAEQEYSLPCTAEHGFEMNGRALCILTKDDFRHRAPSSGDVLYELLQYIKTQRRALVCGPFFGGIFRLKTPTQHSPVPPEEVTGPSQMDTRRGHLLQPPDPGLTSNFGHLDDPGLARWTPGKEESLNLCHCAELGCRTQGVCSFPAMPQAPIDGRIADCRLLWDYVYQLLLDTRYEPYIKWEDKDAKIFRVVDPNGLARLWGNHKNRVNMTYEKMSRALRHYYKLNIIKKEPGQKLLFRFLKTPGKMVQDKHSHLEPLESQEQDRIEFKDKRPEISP
# Experiment: DAPPL (digital affinity profiling via proximity ligation, sequencing); 10 mM Tris-HCl pH 7.5, 50 mM NaCl, 1 mM DTT, 4% glycerol, room temperature, 30 min; GST-TFs on glutathione beads, 16-mer random dsDNA library, 0.1% formaldehyde crosslink after washing; high values mean tight binding
# Conditions: protein: recombinant; tags: N-terminal GST; dsDNA, one strand shown
# Outline: (§1)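 Binding signal is given per hexamer as its read frequency for a factor divided by its frequency in the tag-only sample. GST-fused human transcription factors were expressed in yeast, captured on glutathione beads, barcoded with DNA and pooled with that sample, then incubated with 200 nmole of a 16-mer random double-stranded DNA library in Tris/NaCl/DTT/glycerol buffer for 30 min at room temperature. The pools were then washed, crosslinked, proximity-ligated, amplified by PCR and sequenced on an Illumina NextSeq500.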
row,Sequence,binding signal
1,CGTACA,"1.25 fold enrichment (6-mer frequency, TF over GST control)"
2,ACTGCG,"1.21 fold enrichment (6-mer frequency, TF over GST control)"
3,AGATGC,"1.03 fold enrichment (6-mer frequency, TF over GST control)"
4,GTTCAA,"1.03 fold enrichment (6-mer frequency, TF over GST control)"
5,TGACAT,"1.25 fold enrichment (6-mer frequency, TF over GST control)"
6,CCGGAA,"5.01 fold enrichment (6-mer frequency, TF over GST control)"
7,GTCTCT,"1.02 fold enrichment (6-mer frequency, TF over GST control)"
8,CGACAT,"1.23 fold enrichment (6-mer frequency, TF over GST control)"
9,AACGAC,"1.07 fold enrichment (6-mer frequency, TF over GST control)"
10,GACCTG,"1.17 fold enrichment (6-mer frequency, TF over GST control)"
11,CGACCA,"1.16 fold enrichment (6-mer frequency, TF over GST control)"
12,GGAACT,"1.56 fold enrichment (6-mer frequency, TF over GST control)"
13,ACTCAC,"1.2 fold enrichment (6-mer frequency, TF over GST control)"
14,GTACAT,"1.53 fold enrichment (6-mer frequency, TF over GST control)"
15,ATGTGG,"1.08 fold enrichment (6-mer frequency, TF over GST control)"
16,GAACCC,"1.16 fold enrichment (6-mer frequency, TF over GST control)"
17,GGAAAA,"1.26 fold enrichment (6-mer frequency, TF over GST control)"
18,ATGTAC,"1.41 fold enrichment (6-mer frequency, TF over GST control)"
19,ATGGAC,"1.02 fold enrichment (6-mer frequency, TF over GST control)"
20,TTCCGT,"1.6 fold enrichment (6-mer frequency, TF over GST control)"

row,Sequence,binding signal
1,GTGCTC,"1.25 fold enrichment (6-mer frequency, TF over GST control)"
2,GTCTTC,"1.14 fold enrichment (6-mer frequency, TF over GST control)"
3,GCAACT,"1.2 fold enrichment (6-mer frequency, TF over GST control)"
4,GTTCCC,"1.3 fold enrichment (6-mer frequency, TF over GST control)"
5,TCTGTC,"1.14 fold enrichment (6-mer frequency, TF over GST control)"
6,TGGCAC,"1.18 fold enrichment (6-mer frequency, TF over GST control)"
7,AACACG,"1.13 fold enrichment (6-mer frequency, TF over GST control)"
8,GAAGTT,"1.65 fold enrichment (6-mer frequency, TF over GST control)"
9,ACCTCG,"1.21 fold enrichment (6-mer frequency, TF over GST control)"
10,CCGGCA,"1.27 fold enrichment (6-mer frequency, TF over GST control)"
11,ACCGTC,"1.09 fold enrichment (6-mer frequency, TF over GST control)"
12,TGCCTG,"1.17 fold enrichment (6-mer frequency, TF over GST control)"
13,ATGTGC,"1.03 fold enrichment (6-mer frequency, TF over GST control)"
14,CCTGCA,"1.24 fold enrichment (6-mer frequency, TF over GST control)"
15,CAGGAA,"1.52 fold enrichment (6-mer frequency, TF over GST control)"
16,TGCCCC,"1.18 fold enrichment (6-mer frequency, TF over GST control)"
17,TAGGAA,"1.04 fold enrichment (6-mer frequency, TF over GST control)"
18,TGTCTC,"1.16 fold enrichment (6-mer frequency, TF over GST control)"
19,GTTTGA,"1.24 fold enrichment (6-mer frequency, TF over GST control)"

# Biological target: T2, ELF5 (Homo sapiens, UniProt Q9UKW6-2 1-255)
# T2 sequence: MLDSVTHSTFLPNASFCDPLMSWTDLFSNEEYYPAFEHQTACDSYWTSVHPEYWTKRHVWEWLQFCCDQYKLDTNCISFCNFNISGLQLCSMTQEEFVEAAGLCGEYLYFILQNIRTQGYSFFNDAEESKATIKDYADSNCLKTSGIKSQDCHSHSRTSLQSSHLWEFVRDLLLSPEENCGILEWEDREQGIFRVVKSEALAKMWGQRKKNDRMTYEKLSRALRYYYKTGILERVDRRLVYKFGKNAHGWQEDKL
# Experiment: as above
# Conditions: protein: recombinant; tags: N-terminal GST; dsDNA, one strand shown
# Outline: as §1
row,Sequence,binding signal
1,CGTACA,"1.17 fold enrichment (6-mer frequency, TF over GST control)"
2,ACTGCG,"1.25 fold enrichment (6-mer frequency, TF over GST control)"
3,AGATGC,"1.12 fold enrichment (6-mer frequency, TF over GST control)"
4,GTTCAA,"1.12 fold enrichment (6-mer frequency, TF over GST control)"
5,TGACAT,"1.22 fold enrichment (6-mer frequency, TF over GST control)"
6,CCGGAA,"6.42 fold enrichment (6-mer frequency, TF over GST control)"
7,GTCTCT,"1.11 fold enrichment (6-mer frequency, TF over GST control)"
8,CGACAT,"1.33 fold enrichment (6-mer frequency, TF over GST control)"
9,AACGAC,"1.18 fold enrichment (6-mer frequency, TF over GST control)"
10,GACCTG,"1.21 fold enrichment (6-mer frequency, TF over GST control)"
11,CGACCA,"1.2 fold enrichment (6-mer frequency, TF over GST control)"
12,GGAACT,"2.25 fold enrichment (6-mer frequency, TF over GST control)"
13,ACTCAC,"1.21 fold enrichment (6-mer frequency, TF over GST control)"
14,GTACAT,"1.3 fold enrichment (6-mer frequency, TF over GST control)"
15,ATGTGG,"1.15 fold enrichment (6-mer frequency, TF over GST control)"
16,GAACCC,"1.14 fold enrichment (6-mer frequency, TF over GST control)"
17,GGAAAA,"1.67 fold enrichment (6-mer frequency, TF over GST control)"
18,ATGTAC,"1.28 fold enrichment (6-mer frequency, TF over GST control)"
19,ATGGAC,"1.13 fold enrichment (6-mer frequency, TF over GST control)"
